Shown are actives, neighbours in structure and some others; about 20% of the full set was active somewhere.
CHX counter: affects cycloheximide protein synthesis inhibition readout, counter-screen; max response, %; 12% of 300,000 active; cell reporter, cycloheximide protein synthesis inhibition counterscreen; AID 2314; in the data active = max response mostly above about 13%, no sharp cut-off; inactive = mostly below about 14%; also: read at 38.3 µM for the half of the compounds with a filed dose; 0% is about no effect
Shiga inhibitor: blocks Shiga toxin action in Vero cells. Vero cells, Shiga toxin protein synthesis inhibition reporter. 9.2% of 290,000 active. AID 2315. inhibition, % at 38.7 µM; in the data active = inhibition mostly above about 28%, no sharp cut-off; inactive = mostly below about 43%; also: 0% is about no effect
Pf growth 96h: P. falciparum growth inhibition at 96 hours | P. falciparum luciferase reporter growth, 96 h | Potency, µM (series often up to 28.7 µM), for inactives: at the highest dose activity change, negative = inhibition, usual class: inhibitors | 6.9% of 320,000 active | AID 504834; also: potency is read from the fitted curve at half-maximal effect; % is scaled to controls: 0 for no effect and ±100 for the full control effect
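Luminescence readout: decreased luciferase signal marks inhibited growth of reporter-expressing P. falciparum in infected red cells (2% hematocrit, 0.05% parasitemia final), exposed to compound two generations (96 h, 37 C, 5% CO2).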
Pf growth 48h: inhibits P. falciparum growth in the first generation, 48 h. P. falciparum luciferase growth in erythrocytes, 48 h. Potency, µM (top dose mostly 28.7 µM), for the others: top-dose activity change, negative = inhibition, actives largely listed as inhibitors. 5.9% of 310,000 active. AID 504832; also: potency is read from the fitted curve at half-maximal effect; % is scaled to controls: 0 for no effect and ±100 for the full control effect
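Compounds are pin-transferred into medium, infected erythrocytes (2% hematocrit, 0.1% parasitemia final) are added, and plates sit one parasite generation at 37 C in 5% CO2. Detection reagent is then added and luminescence measured.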
HCMV inh: blocks human cytomegalovirus replication | 4.5% of 410,000 active | HFF cells, HCMV-luciferase reporter, 72 h; active compounds read low | AID 1259415 | activity change, negative = inhibition, % at 57.5 µM; in the data active = activity change below about -60%; inconclusive = no clear call, values can overlap the other calls; inactive = above about -39%; also: % is scaled to controls: 0 for no effect and ±100 for the full control effect
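Luciferase read-out from HCMV-luciferase-infected HFFs (MOI 1 PFU/cell) 72 h post infection at 37C; compounds added after 16 h cell attachment; activity normalized between buffer-only basal and Salinomycin (10uM) inhibitor controls.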
The depositor's hits bear a star; ? = inconclusive; . = not tested or not shown; ! = a repeat was not active; [ ] = remark or other dose. Unless noted, calls follow the shape of the dose curve; as a rule, active = well fitted inhibition curve with a large enough effect; inconclusive = small, poorly fitted or top-dose-only effect, or another doubt; inactive = no such curve, though single readings can be large or run the other way.

SMILES	CHX counter	Shiga inhibitor	Pf growth 96h	Pf growth 48h	HCMV inh
CCOC(=O)c1ccc(NC(=S)NC(=O)c2cncc(Br)c2)cc1	-5	-4	167%	.	-72*
Nc1nc(Nc2ccccc2)nc2ccccc12	28	56	?	3.3µM*	229
CCOC(=O)c1ccccc1-c1csc(N)n1	-3	-12	22%	14%	-26
CC1CCCN(C(=O)CSc2nnc(-c3ccc(O)cc3)o2)C1 (centres undefined)	-1	28	10%	-3%	-27
Cc1ccsc1C(=O)NN=C1CCCCCC1	51*	96*	?	7%	-99*
Cc1ccc(-n2c(-c3ccncc3)n[nH]c2=S)cc1	31*	168*	21%	-3%	?
COc1ccccc1Nc1c2c(nc3ccc(NC(=O)c4cccc(OC)c4OC)cc13)CCCC2	.	.	.	.	-98*
CCC(C(=O)N1CCC(N2CCCCC2)CC1)n1nc(C)c2sc3ccccc3c2c1=O (centres undefined)	-8	-4	29%	?	-28
C=C(C)CN(CC)C(=O)CCc1nnc(CCCc2ccccc2)o1	39*	61*	9%	43%	24
Cc1ccccc1CN1CCc2nc(N3CCN(c4ncccn4)CC3)ncc2C1	.	.	.	.	-36
CC(C)c1ccc(NC(=O)CSc2nc(-c3ccccc3F)nc3nc[nH]c23)cc1	-3	-10	?	-2%	-19
Cc1ccc2c(c1)N=C(c1ccccc1)CC(C(Cl)Cl)=N2	37*	84*	-37%	168%	57
CC(=O)Nc1ccc(/C=N/NC(=O)c2cccc(S(=O)(=O)N3CCOCC3)c2)cc1	-2	-4	17%	22%	-102*
CCOC(=O)c1ccc(NS(=O)(=O)c2c(C)nc3sccn3c2=O)cc1	2	1	10µM*	31%	60
COc1ccc2nc(SCC(=O)Nc3nccs3)[nH]c2c1	20*	43*	173%	14%	-2
CC(=O)c1ccc(OCC(=O)Nc2c(C)nn(-c3ccccc3)c2C)cc1	.	.	?	?	-4
COc1cccc(-c2c(C(=O)N/N=C/c3sccc3C)nnn2-c2nonc2N)c1	-3	28	?	?	?
O=C(c1ccccc1)c1ccc(N2CCOCC2)c(F)c1	21*	131*	0%	187%	74
CCn1c2ccccc2c2cc(NC(=O)N3CCOCC3)ccc21	32*	85*	-15%	21%	79
CCOC1=C2[C@H](c3ccc(CC)cc3)N(S(=O)(=O)c3ccc(C)cc3)C[C@H]2n2c(=O)n(-c3ccccc3)c(=O)n2C1	.	.	.	.	17
O=C(CC1Sc2ccccc2NC1=O)OCC(=O)N1CCc2ccccc21 (centres undefined)	32*	92*	?	-9%	28
COCCCN=Cc1c(-c2ccccc2)[nH]n(-c2nc3ccccc3s2)c1=O	16*	42	5%	?	33
CCC(C)(C)NC(=O)C(c1cccc(OC)c1OC)N(Cc1ccc(OC)cc1)C(=O)CCC(=O)Nc1cc(C)on1 (centres undefined)	-2	-5	9%	8.3µM*	-2
O=S(=O)(Nc1ccc(N2CCOCC2)cc1)c1c(F)cc(F)cc1Br	-4	-16	4%	-15%	32
O=C(Cc1ccc(F)cc1)Nc1cccc(-c2cn3c(n2)SCC3)c1	14	39	-4%	-6%	-17
SMILES	CHX counter	Shiga inhibitor	Pf growth 96h	Pf growth 48h	HCMV inh
N=C1c2ccccc2CN1c1ccc(F)c([N+](=O)[O-])c1	3	-1	?	12µM*	-34
CC(N)CCCC(C)(C)O (centres undefined)	.	.	3%	-15%	.
COc1cccc(N2CCN(c3c4c(nc5nncn35)CCC4)CC2)c1	.	.	.	.	-95*
Cc1ccc(C(C)C)c(OCc2nn(CC(=O)c3ccc(OC(F)F)cc3)c3[n+]2CCCCC3)c1	9	-4	?	1.9µM*	.
COc1ccc(/C=C/C(=O)C2CC2)cc1COc1cccc(C)c1C	1	-7	?	?	25
COc1ccc(CNC(=O)CN(c2ccc(C(C)C)cc2)S(=O)(=O)c2c(C)noc2C)cc1	3	-3	?	-14%	-31
CCOC(=O)c1ccc(NC(=S)Nc2cccc(C)n2)cc1	1	-8	?	-29%	-6
CC1=CS(=O)(=O)CC1Sc1nc2ccccc2[nH]1 (centres undefined)	-4	4	7%	-6%	-14
Cc1cc(C)nc(SCC(=O)N2CCC(C(N)=O)CC2)n1	-4	-2	.	20%	-24
FC(F)(F)c1cc(Cl)c2nc(-c3ccccc3)cn2c1	41*	88*	136%	235%	151
COc1cc2c(C(=O)N3CCN(C)CC3)c(C)oc2cc1Br	2	27	.	-18%	-2
CCN(CC)S(=O)(=O)c1ccc2c(c1)nc(CCC(=O)Nc1ccc3c(c1)OCO3)n2CC	8	15	6.6µM*	?	-68*
COc1cc(NC(=O)CSc2ncccc2C(=O)OC(C)C)cc(OC)c1	-1	-12	-22%	.	-108*!
COc1ccc(-c2nc3c(c(SCC(=O)N4CCOCC4)n2)Cc2c(CO)cnc(C)c2O3)cc1	13	-5	14%	?	-7
Cc1ccc(N2C(=O)N(CC(=O)Nc3ccccc3C)C(=O)C2C)cc1 (centres undefined)	20*	18*	-15%	11%	30
O=C(Nc1nc2ccsc2c(=O)s1)c1ccc(F)cc1	45*	81*	290%	279%	36
COc1ccc(C)cc1S(=O)(=O)N(CC(=O)Nc1cccc([N+](=O)[O-])c1)c1ccc(C)c(C)c1	-3	-3	17%	13µM*	-23
CSc1ccc(C#N)cc1NC(=O)c1ccccc1C	-2	7	?	?	-16
O=C(C1=C[C@@H](c2coc3ccccc3c2=O)C[C@@H](OCCCCO)O1)N1CCN(Cc2ccc3c(c2)OCO3)CC1	-2	-8	3.3µM*	?	-11
CC1(C(=O)OCC(=O)Nc2ccc3ccccc3c2)CC1(Cl)Cl (centres undefined)	37*	64*	42%	20%	-17
Cc1ccc(N(CCC(=O)O)S(=O)(=O)c2ccc(C)cc2)cc1	-6	-13	16%	-14%	-7
Cc1ccccc1Cn1nnc(C(=O)Nc2cccc(C)c2C)c1N	30*	30	-14%	?	75
CCCCn1c(=O)[nH]c(=O)c2c1ncn2Cc1ccco1	-2	-7	?	.	2
CCCCn1c(CNC(=O)C23CC4CC(CC(C4)C2)C3)nnc1SCC(=O)Nc1nnc(C)s1	-2	-3	2%	3%	27
Cc1ccc(NC(=O)CSc2ccc(-c3cccnc3)nn2)cc1	0	15	?	?	-6
SMILES	CHX counter	Shiga inhibitor	Pf growth 96h	Pf growth 48h	HCMV inh
CCOC(=O)Oc1ccc2c(=O)c(Oc3cccc(C)c3)coc2c1	21*	24	165%	37%	131
CSc1ccccc1NC(=O)C1CC(c2ccccc2O)=NO1 (centres undefined)	41*	93*	.	-6%	32
COc1cccc2cc(C(=O)Nc3cccc(C)n3)c(=O)oc12	77*	66*	-8%	.	.
COc1ccc(/C=C/c2nc(-c3ccccc3O)n(-c3ccccc3)n2)cc1	5	12	-95%	?	-1
O=C(NC1CCCCC1)c1cc(S(=O)(=O)N2CCCCC2)ccc1N1CCOCC1	.	.	?	?	10
O=C(c1cccc(S(=O)(=O)N2CCN(c3ccccc3)CC2)c1)N1CCN(c2ccccc2O)CC1	.	.	?	10µM*	-31
CC(C)(C)NC(=O)COC(=O)c1ccccc1NC(=O)c1ccco1	-1	15	9%	-27%	3
Cn1c(=O)c2c(nc(Cl)n2CC(=O)NC2(C#N)CCCCC2)n(C)c1=O	.	.	2%	0%	-101*
